# Out of some 16,000 compounds screened, about 5,700 (36%) were called active. Not shown: some 24% with an inconclusive outcome. The list shows a part of the results. Values without a mark were called inactive. Calls follow the shape of the dose curve; as a rule, active = well fitted curve in the direction sought with a large enough effect; inconclusive = small, poorly fitted or top-dose-only effect, or effect the other way; inactive = no such curve, though single readings can be large or run the other way.
# Biological target: Cytochrome P450 1A2 (Homo sapiens) (UniProt P05177)
# Sequence (P05177 whole entry, looked up): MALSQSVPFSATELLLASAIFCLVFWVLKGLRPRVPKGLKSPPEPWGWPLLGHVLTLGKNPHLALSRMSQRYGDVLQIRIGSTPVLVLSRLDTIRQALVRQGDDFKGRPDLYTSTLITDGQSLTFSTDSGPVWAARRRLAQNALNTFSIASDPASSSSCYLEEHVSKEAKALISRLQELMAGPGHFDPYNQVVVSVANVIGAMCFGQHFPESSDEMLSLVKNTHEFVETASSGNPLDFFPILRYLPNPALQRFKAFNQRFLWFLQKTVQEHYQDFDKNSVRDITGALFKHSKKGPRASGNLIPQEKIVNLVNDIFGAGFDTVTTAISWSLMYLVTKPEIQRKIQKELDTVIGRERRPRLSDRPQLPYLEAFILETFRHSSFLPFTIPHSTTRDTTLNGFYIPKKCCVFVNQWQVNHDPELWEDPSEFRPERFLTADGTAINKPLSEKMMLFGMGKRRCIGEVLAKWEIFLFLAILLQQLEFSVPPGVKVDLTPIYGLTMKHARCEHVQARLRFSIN
# Experiment: Cytochrome panel assay with activity outcomes
# Details: recombinant CYP, pro-luciferin dealkylation, luminescence, p450-cyp1a2; series mostly up to 57.1 µM; activity, negative = inhibition: at the top concentration
# % is scaled to controls: 0 for no effect and ±100 for the full control effect.
Compound,"activity, negative = inhibition",AC50
N/C(CC(=O)Nc1cc(C(F)(F)F)ccc1Cl)=N\O,,1580 nM (active)
COc1ccc(C(=O)Nc2cccc(OC(=O)c3ccc(C)c(C)c3)c2)cc1,,14100 nM (active)
COc1ccccc1CN1CC2(CCN(S(=O)(=O)c3ccccc3)CC2)C1,18.1%,
Nc1nc2c(ncn2[C@@H]2C=C[C@@H](CO)C2)c(=O)[nH]1,-4.34% [at 11.4 µM],
Cc1cc(OC(=O)c2cc(F)c(F)cc2Cl)nc(C)n1,-0.707%,
O=C(Nc1ccc(Cl)c(Cl)c1)N1CCC(N2CCCCC2)CC1,-19.8%,
O=C(CNC(=O)c1ccc([N+](=O)[O-])cc1)c1ccccc1,-9.2%,
CCCOc1ccc(C(=O)CCNc2ccc(C)c(Cl)c2)cc1,,891 nM (active)
CC1CCN(C(=O)Nc2ccc3nsnc3c2)CC1,,11200 nM (active)
CC(=O)N1CCC2(CC1)CCN(C(=O)Nc1cccc(F)c1)CC2,-4.16%,
CC(=O)NCCNc1ncncc1-c1ccc(N(C)C)cc1,,6310 nM (active)
N#Cc1ccc(-c2ccccc2)nc1SCC(=O)c1cccc(Cl)c1,,2000 nM (active)
O=C1c2ccccc2C2=Nc3ccccc3SC(c3ccccc3F)C12 (configuration not stated),,1410 nM (active)
CNc1nc(-c2cccc(NS(C)(=O)=O)c2)nc2ccccc12,,398 nM (active)
O=C(c1cccc(F)c1)N1CCC2(CC1)CN(c1ccncc1)C2,-7.68%,
Cc1noc(C)c1C(=O)N1CCC2(CCN(Cc3cc(C(F)(F)F)cc(C(F)(F)F)c3)CC2)CC1,-21.2%,
O=C(Nc1cccn(Cc2ccc(F)cc2)c1=O)NC1CCCCC1,,22400 nM (active)
Cc1ccc(C(=O)N/N=C/c2cc(C)n(-c3ccc(Br)cc3)c2C)cc1[N+](=O)[O-],-30%,
COc1ccc2cc3cc(C(=O)NCCN4CCN(c5ccccc5F)CC4)oc3nc2c1,,15800 nM (active)
O=C(O)c1nn(-c2ccccc2)nc1-c1nn(-c2ccccc2)nc1C(=O)O,-3.23%,
CCCCc1ccc(NC(=S)NCc2cccs2)cc1,,8910 nM (active)
CCOC(=O)N1CCN(C(=O)c2ccc(OC)c(OC)c2)CC1,-0.0485%,
Cc1occc1C(=O)NNC(=O)c1ccc(F)cc1,-12.3%,
O=C1CCCC=C1[C@@H](O)C1CCCCC1,-1.29% [at 11.4 µM],
CC[n+]1c(P(=O)([O-])c2ccccc2)[nH]c2ccccc21,21.3%,
COc1cccc(-c2nc(NCc3cccs3)c3ccccc3n2)c1,,316 nM (active)

Compound,"activity, negative = inhibition",AC50
CC(C)NC[C@@H](O)c1ccc(O)c2ncccc12,-12.1% [at 2.29 µM],
NCCCCN,-17%,
CC(C(=O)NCc1ccc2c(c1)OCO2)N1c2cccc3cccc(c23)S1(=O)=O (configuration not stated),,1780 nM (active)
C[N+]1(CCOc2ccc([N+](=O)[O-])cc2)CCOCC1,-1.1%,
CCCCN(CC)S(=O)(=O)c1ccc(C(=O)Nc2nnc(CSC)o2)cc1,-27.9%,
C/C(=N\[N+](C)(C)C)c1ccc(C)c(C)c1,-16.9% [at 2.29 µM],
CON/C=C(\C=Nc1ccccc1)c1ncc(C(F)(F)F)cc1Cl,,2240 nM (active)
Clc1ccc(COC(Cn2ccnc2)c2ccc(Cl)cc2Cl)c(Cl)c1 (configuration not stated),,1260 nM (active)
Cc1cc(C(=O)OCC(=O)NCCC(C)C)c2ccccc2n1,,4470 nM (active)
COc1cc(CNn2nnnc2N)ccc1OCc1c(Cl)cccc1Cl,,7080 nM (active)
CCOCc1cnc(C)nc1NCC(=O)c1c(C)[nH]c2ccccc12,9.26%,
CC(Sc1nnc(Cc2cccs2)n1C1CCCCC1)C(N)=O (configuration not stated),-8.88%,
COc1ccc(-n2c(=O)c(CCc3ccccc3)nc3cnc(OC)nc32)cc1,,15800 nM (active)
Cc1cc(-c2cc(C)c(O)c(C(C)(C)C)c2)cc(C(C)(C)C)c1O,,631 nM (active)
COc1ccc(OCCNS(=O)(=O)c2ccc3oc4ccccc4c3c2)cc1,,2820 nM (active)
COc1ccc(S(=O)(=O)N2CC3C4C=CC(C4)C3C2)cc1 (configuration not stated),-14%,
Cc1cnc(CNc2ncnc3ccc(-c4ccc(N(C)C)cc4)cc23)cn1,,1000 nM (active)
COCCN=C1Sc2nc3c(C)cccc3cc2CN1Cc1ccco1,,631 nM (active)
CC12CS(=O)(=O)CC1SC(=S)N2c1ccccn1 (configuration not stated),-6.29%,
CSC1=N/C(=C\c2ccc(Br)o2)C(=O)S1,,3550 nM (active)
CCCCCC(=O)Nc1cccc(-c2nc3ncccc3o2)c1,,2000 nM (active)
CC(NC(=O)C1(C)CC1(Br)Br)C(C)(C)C (configuration not stated),4.27%,
O=C(/C=C/c1ccccc1)NNC(=O)c1cccnc1,-8.85%,
OC[C@@H]1O[C@@H](n2cnc3c(NC4CCCCC4)ncnc32)[C@@H](O)[C@H]1O,-19.5%,
CSc1nnc(-c2cc3c(-c4ccccc4)nn(C)c3s2)n1C,,501 nM (active)
CC(C)(C)CC(C)(C)c1cc(O)c(O)c(CN2CCCCC2)c1,-0.989% [at 11.4 µM],
